The source of these data is PubChem BioAssay.

A short description of assay [1]: yeast TOR pathway RPL19A-GFP modulators, primary screen, cell-based, S. cerevisiae, multiplex flow cytometry (AID 1862; in the data active = percent of DMSO control GFP below about 86%;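 also: lower values mimic rapamycin by blocking the RPL19A rise seen in DMSO cells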). Conditions: S. cerevisiae RPL19A-GFP strain, flow cytometry fluorescence, 3 h; at 10 µM; stronger effect = lower value.
Assay [2] can be described thus: modulators of MEP2-GFP levels in yeast, primary screen, S. cerevisiae, multiplex flow cytometry (AID 1867;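 active = GFP response, as percent of the DMSO control, above the screen-wide mean plus 3 SD, about 139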;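 also: median GFP channel fluorescence of barcode-gated MEP2-GFP cells measured by flow cytometry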). Conditions: S. cerevisiae MEP2-GFP strain, 3 h, at 10 µM, stronger effect = higher value, 100% means same as DMSO wells.
Assay [3] can be described thus: modulators of CIT2-GFP expression in yeast, primary screen, S. cerevisiae, GFP fusion, multiplex flow cytometry (AID 1870;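 active = percent response above a set limit, the screen-wide mean plus 3 SD, cut at about 130% in these data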;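 also: barcoded CIT2-GFP strain pooled with four other GFP strains with rapamycin as positive control; median GFP fluorescence per well over plate mean of DMSO wells so 100% = DMSO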). Conditions: 3 h, at 10 µM, stronger effect = higher value. Background: Flow cytometry measures light scatter and fluorescence of single cells or particles in a stream.
Assay [4] can be described thus: modulators of LAP4-GFP expression in yeast, primary screen, S. cerevisiae, multiplex flow cytometry (AID 1873;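 active = GFP signal, as percent of the solvent control, above the screen mean plus 3 SD, about 149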). Conditions: 3 h, at 10 µM, stronger effect = higher value.
A short description of assay [5]: inhibitors of CD8+ T cell-vesicle binding, pilot screen, LFA-1/ICAM-1 modulator project, MLPCN validation set, flow cytometry (AID 2523;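 active = response below a set limit, under 55% cells CD8-positive and vesicle-bound, and CD8 cells' 90th-percentile brightness under 279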;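 as to vesicle binding response: mean PE anti-B7-1 fluorescence of CD8+ cells relative to row control; 100% = QL9-loaded vesicles with DMSO vehicle in the same plate row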). Conditions: 2C mouse CD8+ T cells, at 7 µM, stronger effect = lower value; double positive events: measured here: CD8+/vesicle+ event percentage.
The target in assay [6] is Integrin beta-1 (Homo sapiens) + Integrin alpha-4 (Homo sapiens) (UniProt P13612+P05556). Briefly: inhibition of HUTS-21 binding to VLA-4, pilot screen, VLA-4 allosteric modulator project, U937 cells, HUTS-21 mAb, flow cytometry, validation set (AID 2674;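 active = inhibition above 50%, about 3 SD of the validation set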;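 also: antibody binding induced by the VLA-4 ligand LDV present at three times its Kd; 0% = LDV ligand with antibody and no compound and 100% = antibody without LDV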). Conditions: HUTS-21 LIBS mAb binding, at 6.7 µM, stronger effect = higher value, binding induced by LDV ligand.
Assay [7] can be described thus: superoxide lowering in aged yeast cells, pilot screen, validation compound set (AID 2706;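 active = superoxide response below 65% of plate, a cut near 3 SD across the whole screen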;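 also: yeast exposed to compound for one week at 30 degrees C before staining; 100% = mean of all compound wells on the same plate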). Conditions: S. cerevisiae aging, superoxide DHE fluorescence; at 10 µM, stronger effect = lower value.
The target in assay [8] is Beta-adrenergic receptor kinase 1 (Homo sapiens) (UniProt P25098). The assay is described as follows: GRK2 binders displacing RNA aptamer, biochemical, validation, human GRK2, bead flow cytometry (AID 488806;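 active = aptamer binding inhibition above 30%, about 3 SD of noise from non-fluorescent compounds; inactive = inhibition at or below 30%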). Conditions: bead-bound GRK2, FAM-aptamer displacement, at 10 µM, stronger effect = higher value.
Assay [9] has as its target Beta-2 adrenergic receptor (Homo sapiens) (UniProt P07550). Briefly: beta2AR agonists driving receptor internalization, pilot screen, cell-based, FAP fluorogen, flow cytometry, validation set (AID 504459;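 active = percent response above 42, roughly 3 SD of non-fluorescent test compounds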;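 also: agonist-driven loss of surface beta2AR via internalization measured by FAP dye flow cytometry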). Conditions: Am2.2-beta2AR cells, FAP surface receptor flow cytometry; at 10 µM; stronger effect = higher value.
In assay [10] the target is AP-2 complex subunit beta (Homo sapiens) (UniProt P63010). Briefly: inhibitors of arrestin peptide binding to AP2, pilot screen, biochemical, validation set, GST-AP2 beads, flow cytometry (AID 504541;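 active = inhibition above 54%, about 3 SD of non-fluorescent compounds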;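 also: AP2 carries R879A mutation and is captured from E. coli lysate; bead-bound FITC arrestin peptide fluorescence measuring arrestin peptide binding to AP2; 0% = DMSO wells and 100% = excess unlabeled arrestin peptide control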). Conditions: FITC arrestin peptide, at 10 µM, stronger effect = higher value, AP2 beta2 appendage fragment, R879A mutant.
A short description of assay [11]: yeast V-ATPase proton transport modulators, S. cerevisiae, pHLuorin, HTS validation (AID 504600; in the data active = response above about 15%;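 also: plate controls were DMSO for no effect and reference compound for full effect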). Conditions: S. cerevisiae pHLuorin cytosolic pH, at 10 µM, stronger effect = higher value.
Assay [12] concerns anti-desmoglein-3 scFv antibody binding to human DSG3. The assay is described as follows: inhibitors of anti-DSG3 scFv binding to DSG3, pilot screen, biochemical, validation compound set, bead-based, flow cytometry (AID 588368;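 active = binding below the plate cutoff, the plate median minus 3 SD, with a reading above zero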;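 also: signal is the median channel fluorescence of bead-bound GFP antibody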). Conditions: Protein G beads, DSG3-Fc, scFv-GFP binding, at 10 µM, stronger effect = lower value.
A short description of assay [13]: inhibitors of fungal efflux pumps CDR1, CDR2, MDR1, pilot screen, validation compound set, multiplex, phenotypic (AID 588506;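 active = efflux inhibition above 0.42, the validation set average plus 4 SD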;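 also: Nile Red retained in cells so higher fluorescence means more efflux inhibition; 0 = negative control wells and 1 = enniatin B 25 µM full block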). Conditions: S. cerevisiae pump-expressing triplex, Nile Red efflux flow cytometry; at 10 µM; stronger effect = higher value; the pumps come from Candida albicans.
Assay [14] addresses ATP-binding cassette sub-family B member 6 (Homo sapiens) (UniProt Q9NP58). The assay is described as follows: ABCB6 transporter inhibitors, pilot screen, K562-ABCB6 cells, flow cytometry, validation set (AID 588550).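 Also: 0% = DMSO wells and 100% = benzethonium chloride 70 µM positive control.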 Conditions: K562-ABCB6 porphyrin accumulation, 1 h, at 10 µM, stronger effect = higher value.
Assay [15] can be described thus: promoters of myeloid differentiation in arrested cells, primary screen, cell-based, GFP/MAC1 double positive, flow cytometry, validation set (AID 588685;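 active = differentiation response of at least 50%, scaled between solvent and reference control, from cells with both markers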;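 also: compound exposure lasts four days before antibody staining and flow analysis; 0% = DMSO wells and 100% = 5 µM fulvestrant positive control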). Conditions: ER-HoxA9 marrow cells, stronger effect = higher value, normalized: vehicle 0, fulvestrant 100.
Assay [16] is described as follows: RPL19A-GFP modulators, yeast TOR pathway, confirmation, cell-based, S. cerevisiae, flow cytometry, cherry picks, mother/daughter gates (AID 2270;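 active = GFP response below 50% of the DMSO control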). Conditions: S. cerevisiae RPL19A-GFP strain, 3 h, at 10 µM, stronger effect = lower value, 100 = same GFP as DMSO wells.
Assay [17] can be described thus: LAP4-GFP expression modulators in yeast, confirmation, cell-based, cherry picks, flow cytometry, mother/daughter gates (AID 2271;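 active = GFP response above 150% of the DMSO control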;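 also: ratio of sample to DMSO plate mean so 100% equals DMSO level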). Conditions: S. cerevisiae LAP4-GFP strain, 3 h, at 10 µM, stronger effect = higher value, 100 means same as DMSO control.
A short description of assay [18]: modulators of MEP2-GFP levels in yeast, confirmation, S. cerevisiae, flow cytometry GFP, cherry picks (AID 2272;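 active = GFP response above 150% of the DMSO control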;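 also: ratio of well signal to plate DMSO mean so 100% equals DMSO level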). Conditions: S. cerevisiae MEP2-GFP strain, 3 h, at 10 µM, stronger effect = higher value.
The nature of assay [19]: modulators of CIT2-GFP expression in yeast, confirmation, S. cerevisiae, GFP fusion, cherry picks, mother/daughter gates (AID 2274;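 active = GFP response above 150% of the DMSO level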). Conditions: S. cerevisiae CIT2-GFP strain, flow cytometry, 3 h, at 10 µM, stronger effect = higher value.
[20] abbreviates: measured here: daughter cell gate.
Where [21] appears, read: measured here: mother cell gate.
Setting [22] is: measured here: daughter cell gate response.
Where [23] appears, read: measured here: mother cell gate response.

For orientation: inhibition means the relative decrease from the control value, in per cent.

Inconclusive results are not listed. Calls of active or inactive are those of the source.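 The calls were made as follows, unless noted: active = inhibition above the screen-wide mean plus 3 SD, about 51%; inactive = the rest.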

Chain of ATP-binding cassette sub-family B member 6 (Homo sapiens) (Q9NP58 whole entry, looked up): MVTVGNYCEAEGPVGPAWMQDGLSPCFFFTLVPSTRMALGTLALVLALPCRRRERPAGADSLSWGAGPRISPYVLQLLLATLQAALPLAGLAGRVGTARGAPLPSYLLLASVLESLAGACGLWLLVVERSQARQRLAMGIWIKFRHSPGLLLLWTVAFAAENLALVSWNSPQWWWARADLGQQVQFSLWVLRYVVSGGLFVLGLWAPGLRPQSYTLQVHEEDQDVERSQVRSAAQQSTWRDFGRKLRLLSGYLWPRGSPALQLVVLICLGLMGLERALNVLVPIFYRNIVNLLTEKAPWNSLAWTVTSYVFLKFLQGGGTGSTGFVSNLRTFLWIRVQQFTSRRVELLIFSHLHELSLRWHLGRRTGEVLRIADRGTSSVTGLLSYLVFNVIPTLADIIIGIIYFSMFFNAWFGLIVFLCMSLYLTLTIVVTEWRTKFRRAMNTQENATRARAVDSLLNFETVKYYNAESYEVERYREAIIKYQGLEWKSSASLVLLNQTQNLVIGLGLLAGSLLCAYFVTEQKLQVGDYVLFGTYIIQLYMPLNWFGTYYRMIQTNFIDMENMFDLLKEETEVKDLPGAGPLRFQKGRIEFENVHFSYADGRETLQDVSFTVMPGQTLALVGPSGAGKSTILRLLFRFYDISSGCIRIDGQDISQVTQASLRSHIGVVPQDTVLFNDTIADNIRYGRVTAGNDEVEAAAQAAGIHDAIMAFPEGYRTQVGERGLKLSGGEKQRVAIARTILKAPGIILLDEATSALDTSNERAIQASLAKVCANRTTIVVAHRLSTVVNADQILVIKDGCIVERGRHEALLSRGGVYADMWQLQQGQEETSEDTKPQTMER
Chain of Integrin beta-1 (Homo sapiens) + Integrin alpha-4 (Homo sapiens) (P05556 whole entry, looked up): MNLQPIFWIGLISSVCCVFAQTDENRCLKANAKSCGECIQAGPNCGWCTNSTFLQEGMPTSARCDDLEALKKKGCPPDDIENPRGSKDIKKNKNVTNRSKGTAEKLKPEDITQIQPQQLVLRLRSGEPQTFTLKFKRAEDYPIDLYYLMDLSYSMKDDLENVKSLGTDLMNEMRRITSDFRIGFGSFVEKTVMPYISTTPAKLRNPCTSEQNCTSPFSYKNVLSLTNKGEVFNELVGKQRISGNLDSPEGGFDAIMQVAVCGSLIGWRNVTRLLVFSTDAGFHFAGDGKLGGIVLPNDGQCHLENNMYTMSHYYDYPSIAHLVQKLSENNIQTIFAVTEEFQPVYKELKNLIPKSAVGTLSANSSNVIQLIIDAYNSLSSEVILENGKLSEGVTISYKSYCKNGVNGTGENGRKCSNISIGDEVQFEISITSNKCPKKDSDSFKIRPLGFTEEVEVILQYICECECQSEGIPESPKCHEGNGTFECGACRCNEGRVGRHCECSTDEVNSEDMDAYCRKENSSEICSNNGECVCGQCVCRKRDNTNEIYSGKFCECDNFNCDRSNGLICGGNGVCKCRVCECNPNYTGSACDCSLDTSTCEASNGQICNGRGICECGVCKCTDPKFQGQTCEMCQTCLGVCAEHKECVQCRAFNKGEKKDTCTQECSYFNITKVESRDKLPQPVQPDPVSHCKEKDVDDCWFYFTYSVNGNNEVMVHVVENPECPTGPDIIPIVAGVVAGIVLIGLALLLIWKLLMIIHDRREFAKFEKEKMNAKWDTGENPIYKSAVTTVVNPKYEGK
Chain of Integrin beta-1 (Homo sapiens) + Integrin alpha-4 (Homo sapiens) (P13612 whole entry, looked up): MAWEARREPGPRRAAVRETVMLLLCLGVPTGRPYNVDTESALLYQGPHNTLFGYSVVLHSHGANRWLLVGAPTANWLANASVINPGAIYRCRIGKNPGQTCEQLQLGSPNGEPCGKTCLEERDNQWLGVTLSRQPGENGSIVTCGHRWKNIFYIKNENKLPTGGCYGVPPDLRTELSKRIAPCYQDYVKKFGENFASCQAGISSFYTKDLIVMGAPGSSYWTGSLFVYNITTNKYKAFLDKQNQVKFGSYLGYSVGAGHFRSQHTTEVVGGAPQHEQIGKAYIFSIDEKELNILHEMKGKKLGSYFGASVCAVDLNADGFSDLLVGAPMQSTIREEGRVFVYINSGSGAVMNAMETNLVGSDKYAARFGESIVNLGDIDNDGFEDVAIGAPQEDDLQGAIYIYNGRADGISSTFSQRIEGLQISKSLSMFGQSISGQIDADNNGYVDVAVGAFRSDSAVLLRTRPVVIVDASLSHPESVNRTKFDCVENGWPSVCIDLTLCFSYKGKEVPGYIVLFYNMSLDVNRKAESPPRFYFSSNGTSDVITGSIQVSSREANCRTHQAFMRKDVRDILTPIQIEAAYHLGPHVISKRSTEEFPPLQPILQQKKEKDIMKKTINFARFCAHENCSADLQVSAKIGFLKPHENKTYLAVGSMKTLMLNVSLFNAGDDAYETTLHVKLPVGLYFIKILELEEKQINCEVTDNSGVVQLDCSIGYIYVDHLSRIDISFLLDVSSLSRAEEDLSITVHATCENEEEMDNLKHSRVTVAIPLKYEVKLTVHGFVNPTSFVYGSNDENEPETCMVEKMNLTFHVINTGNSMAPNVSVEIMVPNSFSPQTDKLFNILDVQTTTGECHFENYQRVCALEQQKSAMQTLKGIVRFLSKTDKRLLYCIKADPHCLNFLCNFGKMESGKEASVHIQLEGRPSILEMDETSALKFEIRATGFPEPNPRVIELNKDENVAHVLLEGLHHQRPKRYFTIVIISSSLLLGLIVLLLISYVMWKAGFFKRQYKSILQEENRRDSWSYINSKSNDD
Chain of Beta-adrenergic receptor kinase 1 (Homo sapiens) (P25098 whole entry, looked up): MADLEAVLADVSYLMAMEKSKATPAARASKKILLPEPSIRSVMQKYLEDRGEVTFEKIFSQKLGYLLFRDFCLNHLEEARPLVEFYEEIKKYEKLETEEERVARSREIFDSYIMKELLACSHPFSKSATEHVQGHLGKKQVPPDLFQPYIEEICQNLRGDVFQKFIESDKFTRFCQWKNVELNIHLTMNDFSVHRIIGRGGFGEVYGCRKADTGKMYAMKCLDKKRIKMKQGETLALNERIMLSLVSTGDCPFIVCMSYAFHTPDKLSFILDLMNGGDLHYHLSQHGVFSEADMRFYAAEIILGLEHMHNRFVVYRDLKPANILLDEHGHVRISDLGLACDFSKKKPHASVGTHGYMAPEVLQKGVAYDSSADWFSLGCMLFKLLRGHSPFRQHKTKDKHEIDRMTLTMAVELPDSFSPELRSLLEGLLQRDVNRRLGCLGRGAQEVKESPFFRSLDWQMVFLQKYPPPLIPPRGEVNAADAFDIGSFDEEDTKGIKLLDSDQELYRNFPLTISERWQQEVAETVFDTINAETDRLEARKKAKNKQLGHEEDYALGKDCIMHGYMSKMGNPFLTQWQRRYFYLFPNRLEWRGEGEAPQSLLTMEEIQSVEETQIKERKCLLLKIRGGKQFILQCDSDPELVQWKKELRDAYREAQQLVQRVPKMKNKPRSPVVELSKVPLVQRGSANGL
Chain of Beta-2 adrenergic receptor (Homo sapiens) (P07550 whole entry, looked up): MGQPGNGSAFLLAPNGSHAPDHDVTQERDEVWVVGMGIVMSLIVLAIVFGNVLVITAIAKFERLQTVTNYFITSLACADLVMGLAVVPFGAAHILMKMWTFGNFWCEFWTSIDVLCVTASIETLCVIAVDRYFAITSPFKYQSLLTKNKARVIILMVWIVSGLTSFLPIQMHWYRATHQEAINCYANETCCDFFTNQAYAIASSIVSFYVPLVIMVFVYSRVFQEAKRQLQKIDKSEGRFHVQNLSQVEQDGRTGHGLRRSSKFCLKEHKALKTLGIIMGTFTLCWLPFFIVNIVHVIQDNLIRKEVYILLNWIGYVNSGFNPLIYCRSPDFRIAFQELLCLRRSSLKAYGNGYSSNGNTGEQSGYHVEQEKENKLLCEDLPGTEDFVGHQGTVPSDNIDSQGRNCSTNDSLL
Chain of AP-2 complex subunit beta (Homo sapiens) (P63010 whole entry, looked up, the tested form may be a part, one chain of several): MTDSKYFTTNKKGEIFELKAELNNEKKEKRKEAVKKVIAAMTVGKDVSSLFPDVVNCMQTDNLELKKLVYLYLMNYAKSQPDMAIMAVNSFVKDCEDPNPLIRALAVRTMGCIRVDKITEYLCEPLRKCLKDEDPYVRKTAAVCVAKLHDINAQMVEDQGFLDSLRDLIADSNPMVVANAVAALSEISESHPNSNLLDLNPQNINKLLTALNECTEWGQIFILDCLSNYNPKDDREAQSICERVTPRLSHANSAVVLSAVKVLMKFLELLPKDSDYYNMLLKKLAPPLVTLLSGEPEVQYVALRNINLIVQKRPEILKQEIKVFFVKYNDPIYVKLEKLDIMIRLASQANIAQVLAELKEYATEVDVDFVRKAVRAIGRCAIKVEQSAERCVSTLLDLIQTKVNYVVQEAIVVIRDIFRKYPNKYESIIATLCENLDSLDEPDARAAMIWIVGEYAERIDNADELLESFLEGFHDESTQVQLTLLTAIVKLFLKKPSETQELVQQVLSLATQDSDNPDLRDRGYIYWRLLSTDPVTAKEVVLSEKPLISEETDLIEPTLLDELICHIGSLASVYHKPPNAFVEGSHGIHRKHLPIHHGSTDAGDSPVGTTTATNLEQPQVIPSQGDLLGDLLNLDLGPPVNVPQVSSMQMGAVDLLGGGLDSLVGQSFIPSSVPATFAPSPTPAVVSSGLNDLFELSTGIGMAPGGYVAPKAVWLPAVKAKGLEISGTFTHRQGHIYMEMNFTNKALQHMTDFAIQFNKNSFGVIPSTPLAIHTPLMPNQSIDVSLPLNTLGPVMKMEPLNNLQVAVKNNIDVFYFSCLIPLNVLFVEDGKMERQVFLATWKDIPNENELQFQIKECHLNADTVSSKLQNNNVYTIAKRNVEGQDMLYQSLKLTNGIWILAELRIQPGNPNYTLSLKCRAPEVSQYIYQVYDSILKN

Consider `Cc1ccc(NCCC(=O)c2ccccc2)cc1Cl`, for which the percent of DMSO control GFP in assay [1] is 86.2% (inactive). The GFP response vs DMSO in assay [2] was 110% (inactive); in assay [4], 78.7% (inactive). For the same compound, the percent response of DMSO control in assay [3] is 110% (inactive). In addition, the double positive events in assay [5] worked out at 63%. The vesicle binding response in [5] was 171% (inactive). In addition, the inhibition is 28.8% (inactive) in assay [6], -12.3% (inactive) in assay [10] and 10% (inactive) in [14]. Besides, the superoxide response (% of plate) in assay [7] is 99.7% (inactive). Also, the aptamer binding inhibition in assay [8] is 2% (inactive). In addition, the response in assay [9] was 2.53% (inactive); in assay [11], 2.25% (inactive). The binding (% of control) in assay [12] was 98% (inactive). In assay [13], the efflux inhibition (fraction of control) was -0.24 (inactive). Besides, the differentiation response in assay [15] is -0.82% (inactive).

On to `O=C1OC(=O)C2C1[C@@H]1CC[C@H]2O1` (stereo not given in full), for which the percent of DMSO control GFP in [1] is 96.6% (inactive). In addition, the GFP response vs DMSO in assay [2] is 103% (inactive); in assay [4], 72.6% (inactive). Besides, the percent response of DMSO control in [3] is 118% (inactive). Moreover, in assay [5], the double positive events stood at 60.8%. Also, in assay [5], the vesicle binding response is 195% (inactive). In addition, the inhibition in assay [6] was -8.09% (inactive); in assay [10], -1.78% (inactive); in assay [14] it was 7% (inactive). For the same compound, in assay [7], the superoxide response (% of plate) is 94.4% (inactive). The aptamer binding inhibition in [8] was 3% (inactive). In addition, the response in [9] is -8.34% (inactive); in assay [11], -0.92% (inactive). In addition, the binding (% of control) in [12] is 107% (inactive). In addition, in assay [13], the efflux inhibition (fraction of control) is -0.24 (inactive). Also, the differentiation response in assay [15] was -0.82% (inactive).

For `CC(=O)N1N=C(c2cccs2)CC1c1ccc(C)o1` (stereo not given), the percent of DMSO control GFP in [1] was 92.8% (inactive). In addition, the GFP response vs DMSO was 131% (inactive) in assay [2] and 78.7% (inactive) in assay [4]. The percent response of DMSO control in assay [3] was 91.3% (inactive). In assay [5], this compound came in with a double positive events of 55.8%. In addition, the vesicle binding response in assay [5] is 145% (inactive). For the same compound, the inhibition is 11.3% (inactive) in [6], -6.28% (inactive) in assay [10] and 9% (inactive) in assay [14]. In assay [7], the superoxide response (% of plate) is 117% (inactive). Also, the aptamer binding inhibition in assay [8] was 0% (inactive). Moreover, the response is -10.5% (inactive) in [9] and -0.52% (inactive) in [11]. Besides, the binding (% of control) in assay [12] was 96.7% (inactive). The efflux inhibition (fraction of control) in [13] is 0.45 (active). The differentiation response in assay [15] is -4.91% (inactive).

On to `O=C(Nc1ccc(F)cc1)c1cc2cc(Cl)ccc2[nH]1`, for which the GFP response vs DMSO in [16] was 97% (inactive); in assay [16] (setting [20]), 96.9%; in assay [16] (setting [21]), 96.2%; in [18] it was 100% (inactive). For the same compound, the GFP response relative to DMSO in assay [17] was 101% (inactive); in [17] (setting [22]) it was 97.6%; in [17] (setting [23]), 94%. In addition, the GFP response, % of DMSO in assay [19] is 99.7% (inactive); in assay [19] (setting [21]) it was 92.6%.

For `O=C(Nc1nc(-c2ccccc2)cs1)c1cccc([N+](=O)[O-])c1`, the GFP response vs DMSO was 102% (inactive) in assay [16], 100% in [16] (setting [20]), 94.5% in assay [16] (setting [21]) and 105% (inactive) in [18]. In addition, the GFP response relative to DMSO is 101% (inactive) in [17], 95.9% in [17] (setting [22]) and 95.2% in assay [17] (setting [23]). Besides, the GFP response, % of DMSO in assay [19] was 98.8% (inactive).

Take `COc1ccc(Sc2ncnc3onc(C)c23)cc1`: the GFP response vs DMSO is 96.7% (inactive) in assay [16], 96.1% in [16] (setting [20]), 95.4% in [16] (setting [21]) and 103% (inactive) in assay [18]. The GFP response relative to DMSO is 118% (inactive) in assay [17], 113% in assay [17] (setting [22]) and 120% in assay [17] (setting [23]). Also, the GFP response, % of DMSO in assay [19] is 95.8% (inactive); in assay [19] (setting [20]), 99.3%; in assay [19] (setting [21]), 96%.
